The campaign covered roughly 310,000 compounds. About 14,000 (4.5%) showed an effect of 50% or more. The effect is printed as a negative number. What follows is part of a selection rich in strong results, with near analogues and random picks from the rest.
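Further: peak tail current of the secondary pulse compared with the same well before compound.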

The target of the experiment is human ether-à-go-go-related gene (hERG) potassium channel (human, UniProt Q12809). Nature of the experiment: primary screen, population patch clamp on CHO cells stably expressing hERG; higher = less effect of the substance.
Chain of human ether-à-go-go-related gene (hERG) potassium channel (Q12809 whole entry, looked up): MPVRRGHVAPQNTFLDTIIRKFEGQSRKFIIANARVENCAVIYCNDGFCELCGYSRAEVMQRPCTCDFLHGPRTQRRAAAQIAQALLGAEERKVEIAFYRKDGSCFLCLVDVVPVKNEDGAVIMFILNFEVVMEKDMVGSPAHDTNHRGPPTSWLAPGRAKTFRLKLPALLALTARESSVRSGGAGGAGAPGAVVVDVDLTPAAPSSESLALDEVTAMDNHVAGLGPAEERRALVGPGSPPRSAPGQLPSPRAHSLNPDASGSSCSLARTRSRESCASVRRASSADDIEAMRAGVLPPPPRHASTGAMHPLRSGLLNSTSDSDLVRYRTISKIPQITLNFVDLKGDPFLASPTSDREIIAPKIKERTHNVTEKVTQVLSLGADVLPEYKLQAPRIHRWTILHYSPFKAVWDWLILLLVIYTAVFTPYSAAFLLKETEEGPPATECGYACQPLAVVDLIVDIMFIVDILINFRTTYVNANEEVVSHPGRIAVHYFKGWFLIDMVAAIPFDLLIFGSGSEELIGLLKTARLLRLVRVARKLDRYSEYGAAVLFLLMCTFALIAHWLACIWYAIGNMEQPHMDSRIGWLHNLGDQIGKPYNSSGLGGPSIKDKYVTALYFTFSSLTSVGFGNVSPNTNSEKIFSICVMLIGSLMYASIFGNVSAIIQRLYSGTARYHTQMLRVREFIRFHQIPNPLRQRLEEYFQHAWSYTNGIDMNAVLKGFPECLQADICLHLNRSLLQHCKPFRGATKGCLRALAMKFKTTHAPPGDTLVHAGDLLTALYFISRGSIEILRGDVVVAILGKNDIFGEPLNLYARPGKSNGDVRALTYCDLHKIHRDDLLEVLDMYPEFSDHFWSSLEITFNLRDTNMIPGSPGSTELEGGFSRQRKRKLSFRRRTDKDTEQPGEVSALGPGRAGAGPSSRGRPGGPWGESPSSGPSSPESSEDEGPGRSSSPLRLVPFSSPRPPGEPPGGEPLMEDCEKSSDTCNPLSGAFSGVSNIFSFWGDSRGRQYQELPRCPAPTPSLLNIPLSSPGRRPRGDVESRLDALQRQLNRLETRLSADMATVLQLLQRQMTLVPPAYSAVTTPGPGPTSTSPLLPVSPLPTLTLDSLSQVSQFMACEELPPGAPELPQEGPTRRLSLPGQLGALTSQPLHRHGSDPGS
On to `Cc1ccc(S(=O)(=O)N(CC(=O)NCc2ccccn2)c2ccc(Cl)cc2)cc1`, for which the “hERG current change (%, negative = inhibition) at 10uM” value is -29.7%.
As for `COc1cccc(NC(=O)CSc2nc3ccccc3c(=O)n2C)c1`, the figure is -7.76%; as for `CCOCCCNC(=O)c1cc(Sc2ccc(C)cc2)nc2ccccc12`, -19.3%; as for `Cc1cccc(-c2nc3ccc(C(=O)NCCN4CCN(C)CC4)cc3nc2-c2cccc(C)c2)c1`, -11.7%.
To `O=C(CNc1ccc2ccccc2c1)N/N=C/c1ccncc1` belongs -8.31%; to `O=C(CNc1cccc(S(=O)(=O)N2CCCC2)c1)Nc1cccc(Br)c1`, -18.5%; to `OCCCc1nc2n(n1)C(c1ccccc1Cl)C=C(c1cccs1)N2` (stereo not shown), -5.71%.
To `CCn1cc(C(=O)O)c(=O)c2cc3c(cc21)OCO3` belongs 20.5%; to `Cc1cc(Nc2ccc(N3CCOCC3)cc2)c2cccc(C)c2n1.Cl`, -56.6%; to `Cc1ccccc1Cn1c(C(C)O)nc2ccccc21` (stereo not shown), 4.7%.
For the molecule `O=C(Nc1ccccc1)c1ccccc1Oc1ccc(C(F)(F)F)cc1[N+](=O)[O-]`, the “hERG current change (%, negative = inhibition) at 10uM” value is recorded as 9.75%.
Consider `O=C(O)C(=O)O.O=[N+]([O-])c1ccc(S(=O)(=O)N2CCN(Cc3ccco3)CC2)cc1`, for which the “hERG current change (%, negative = inhibition) at 10uM” value was 15.3%.
As for `Cc1cc(-c2ccco2)n2c(nc3ccccc32)c1C#N`, the figure is -25.9%; as for `COc1ccc(CCN(C)Cc2nc(Cc3ccc(OC)c(OC)c3)no2)cc1OC`, 0.332%; as for `CN1CCN(c2ccc(C(=O)c3ccc(Br)cc3)cc2[N+](=O)[O-])CC1`, -72.1%.
Take `O=C(COC(=O)C1CCN(c2ccc(C(F)(F)F)cn2)CC1)c1ccc(F)cc1`: the “hERG current change (%, negative = inhibition) at 10uM” value is listed as -0.831%.
In the case of `Cn1nnnc1SCC(=O)N1CCN(c2ccccc2)CC1`, the “hERG current change (%, negative = inhibition) at 10uM” value is recorded as 12.4%.
To `CCCn1c(N)c(Sc2ccc(C)cc2)c(=O)n(CCC)c1=O` belongs -14.3%; to `N=c1c(S(=O)(=O)c2ccccc2)cc2c(=O)n3ccccc3nc2n1C1CCCC1`, 1.62%.
To `O=C(CCCOc1ccccc1)Nc1cccc(C(=O)O)c1` belongs 12.6%.
As for `Cc1ccc(Cn2c(Sc3nnc(C)s3)nc3c2c(=O)[nH]c(=O)n3C)cc1`, the figure is -46.8%; as for `CCC(=O)N1CCN(c2ccc(NC(=O)c3cc4ccccc4o3)cc2)CC1`, -23.3%; as for `CSCCNC(=O)c1ccc(OC2CCN(CCc3ccccc3)CC2)cc1`, -64.6%.
Turning to `CC(C)c1cc(CN2CCN(C3CCCC3)C(CCO)C2)[nH]n1` (stereo not shown), the “hERG current change (%, negative = inhibition) at 10uM” value is on record as -5.93%.
As for `OC(COc1ccc2ccccc2c1)CN1CCN(c2ccc(F)cc2)CC1` (stereo not shown), the figure is -28%; as for `O=C(CCCC(=O)N1CCN(c2ccc([N+](=O)[O-])cc2)CC1)c1ccccc1`, -72%.
To `c1csc(CNc2nc3ccccc3n2CCN2CCOCC2)c1` belongs -28%.
To `O=[N+]([O-])c1ccc(Oc2ccc(S(=O)(=O)N3CCOCC3)cc2)cc1` belongs -63.4%.
With `COc1ccc(NC(=O)c2ccccc2NC(=O)c2ccco2)c(OC)c1`, the “hERG current change (%, negative = inhibition) at 10uM” value is reported as -73.4%.
Take `Cc1nc2cc(C(=O)O)ccc2s1`: the “hERG current change (%, negative = inhibition) at 10uM” value is listed as 5.41%.
For `O=C(NC1CN2CCC1CC2)c1cccc(Cl)c1` (stereo not shown), the “hERG current change (%, negative = inhibition) at 10uM” value was 3.72%.
To `CC(=O)c1ccc(Nc2cc(C)nc3c(C)cc(C)cc23)cc1` belongs -45.7%; to `Cc1ccc(C)c(S(=O)(=O)N2CCN(C(=O)CCNS(=O)(=O)c3ccccc3)CC2)c1`, -33.6%; to `COc1ccc(-c2cc(C(F)(F)F)nc(SCC(=O)NCc3cccs3)n2)cc1OC`, -3.84%.
To `CCOC(=O)c1c2c3c(cccc3[nH]c1=O)C(=O)c1ccccc1-2` belongs 17.6%; to `O=S(=O)(c1cccs1)N1CCCc2cccc(O)c21`, 7.34%; to `Cc1sc2nc(CN3CCOCC3)nc(NCCc3ccccc3)c2c1C`, -30%.
Regarding `CCOC(=O)Cn1c(-c2ccc(OC)cc2)c(-c2ccc(OC)cc2)nnc1=O`, the “hERG current change (%, negative = inhibition) at 10uM” value was 9.79%.
As for `O=C1CC2C(=O)NCCN2C(=NC(=O)c2ccc(Cl)cc2)N1` (stereo not shown), the figure is -15.7%; as for `Cc1ccc(OC(C)C(=O)Nc2ccc3c(c2)n(C)c(=O)n3C)c(C)c1` (stereo not shown), 11.7%; as for `CCc1ccc(CNCCc2ccccc2F)cc1`, -67.7%.
To `Cc1ccc2c(c1)C(c1ccccc1)N(C(=O)c1ccc(S(=O)(=O)N3CCOCC3)cc1)CC(=O)N2` (stereo not shown) belongs -19.1%; to `Cc1cccc(N2CCN(CC(=O)N(C3CCCC3)C3CCS(=O)(=O)C3)CC2)c1C` (stereo not shown), -13.3%; to `Cc1[nH]c2ccc(C(=O)N3CCN(C)CC3)cc2c1C`, 30.8%.
Turning to `COC(=O)c1oc2nc(C)cc(C)c2c1N`, the “hERG current change (%, negative = inhibition) at 10uM” value is given as -4.33%.
As for `Cc1ccc(Cn2c(=N)c(C(=O)NC3CCCC3)cc3c(=O)n4ccccc4nc32)cc1`, the figure is -92.7%; as for `Cc1nc2nc(C)c(CCC(=O)N3CCN(c4ccccn4)CC3)c(C)n2n1`, -46.1%.
To `CCOC(=O)c1sc2c(c1C)c(=O)n(CCO)c(=O)n2Cc1ccccc1` belongs 4.88%.
As to `CCOc1nc(NCCN2CCOCC2)nc(Nc2ccc(C)cc2)n1`, the “hERG current change (%, negative = inhibition) at 10uM” value is listed as -65.3%.
As for `Cc1nc(SCC(=O)N2CC(=O)Nc3ccccc32)c2c(C)c(C)sc2n1`, the figure is -5.65%; as for `O=C(CN1CCN(CC(=O)Nc2ccccc2Cc2ccccc2)CC1)Nc1ccccc1Cl`, 20%; as for `COc1ccc(C(=O)Nc2ccc3c(c2)nc(CN2CCCC2)n3C)cc1`, -44.4%.
To `Cc1nonc1OCC(C)(COc1nonc1C)NC(=O)c1ccccc1` belongs -6.59%; to `COc1cnn(-c2ccc([N+](=O)[O-])cc2)c(=O)c1Cl`, -2.52%.
As for `CNCCc1c[nH]c2ccc(O)cc12.O=C(O)C(=O)O`, the figure is 17.7%; as for `COc1ccccc1OCC(O)Cn1c(=N)n(CCN2CCCCC2)c2ccccc21.Cl` (stereo not shown), -65.4%; as for `CCCCCn1c(CN2CCN(C(=O)OCC)CC2)nc2c1c(=O)[nH]c(=O)n2C`, -69.8%.
As for `COc1ccc(S(=O)(=O)NCC(c2cccnc2)N2CCN(c3ccccc3)CC2)cc1C` (stereo not shown), the “hERG current change (%, negative = inhibition) at 10uM” value is reported as -79.2%.
Consider `COc1ccc(/C=C/C(=O)NC(=S)NNC(=O)c2ccco2)cc1`, for which the “hERG current change (%, negative = inhibition) at 10uM” value is reported as 13.8%.
To `C/C(CC(=O)Nc1ccc2c(c1)OCCO2)=N\NC(=O)Cc1ccc(Cl)cc1` belongs 11.2%; to `CCOC(=O)CC1C(=O)NCCN1C(=O)c1ccc(C)cc1` (stereo not shown), 14.9%; to `C=CCNCCCOc1ccc(Cl)cc1C(C)(C)C.O=C(O)C(=O)O`, -60.8%.
To `Br.Cc1ccccc1Cn1c(=N)n(CC(=O)c2ccc([N+](=O)[O-])cc2)c2ccccc21` belongs -32.6%; to `Cc1ccc(OCCC(=O)OCC(=O)c2c(N)n(C)c(=O)n(C)c2=O)cc1`, -58.3%; to `CC(=C/c1ccccc1)/C=N/NC(=O)c1ccccn1`, -30.3%.
As for `CCN(CC)S(=O)(=O)c1ccc(S(=O)(=O)N2CCCC2C(=O)O)cc1` (stereo not shown), the figure is -0.323%; as for `O=C(CCN1CCOCC1)Nc1c(-c2ccccc2)c2cc(Br)ccc2[nH]c1=O`, -11.9%.
For `Cc1ccc(N2CC(C(=O)NCCN3CCOCC3)CC2=O)cc1C` (stereo not shown), the “hERG current change (%, negative = inhibition) at 10uM” value is listed as 10.2%.
With `Cc1ccccc1NC(=O)CCc1nnc2ccc(N3CCC4(CC3)OCCO4)nn12`, the “hERG current change (%, negative = inhibition) at 10uM” value is on record as 8.74%.
To `CC(C)c1ccc(NC(=O)C2C3C=CC4(O3)C2C(=O)N(CCN2CCOCC2)C4C(=O)NC2CCCCC2)cc1` (stereo not shown) belongs 15.3%; to `CCN(CC(=O)Nc1ccc(S(=O)(=O)N2CCOCC2)cc1)Cc1ccccc1`, -16.5%; to `CCOCCCN(C)C1CCN(C(=O)c2oc3ccccc3c2NC(=O)Cc2ccc(F)cc2)CC1`, -77.8%.
As for `O=C(c1ccc(Cl)cc1)c1cnc(Nc2ccccc2Cl)s1`, the figure is -1.11%; as for `CCCC(c1nnnn1CC1CCCO1)N1CCN(c2ccccc2)CC1.Cl` (stereo not shown), -4.74%.
To `Cc1ccc(C2CC(c3cccc(NS(C)(=O)=O)c3)=NN2S(C)(=O)=O)cc1` (stereo not shown) belongs -69.3%; to `COc1ccc(NC(C)C(=O)Nc2cc(C(F)(F)F)ccc2N2CCOCC2)c(OC)c1` (stereo not shown), -19.2%; to `Cc1sc2nc(CN3CCCC3)nc(NCc3ccncc3)c2c1C`, -69.1%.
For the molecule `O=C(CSc1ccccc1)N1CCCC(N2CCN(c3ccc(F)cc3)CC2)C1` (stereo not shown), the “hERG current change (%, negative = inhibition) at 10uM” value is -75.3%.
Consider `C(=C\c1ccncc1)/c1ccccc1`, for which the “hERG current change (%, negative = inhibition) at 10uM” value is given as -10.6%.
To `CCN(CC)CCC(c1ccc2c(c1)OCO2)c1c(OC)cc(OC)c2c(-c3ccccc3)cc(=O)oc12` (stereo not shown) belongs -65.4%; to `CC(=O)N1CCN(c2ccc(Nc3nc(C)nc4c3oc3ccccc34)cc2)CC1.Cl`, -51.3%; to `COc1cc(C(=O)COC(=O)C2CCN(c3ccc(C(F)(F)F)cn3)CC2)ccc1OC(F)F`, -59.1%.
As for `COc1ccc(N2CCN(CCCN)CC2)cc1`, the figure is 8.6%; as for `O=C(NCC1CCN(Cc2ccccc2F)CC1)Nc1cccc(Br)c1`, -43.2%.
As for `O=C(CSc1ccccc1)N[C@@H](Cc1ccccc1)C(=O)O`, the figure is 13.7%.
